High-throughput results from PubChem.
VP16 counter: inhibits Gal4-VP16 luciferase reporter, ROR gamma counter-screen; 3.5% of 310,000 active; Drosophila S2 Gal4-VP16 UAS-luciferase, luminescence, 20 h; Potency, µM (doses to about 53.6 µM), hits mostly inhibitors; AID 2546;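 also: Gal4-VP16 expression switched on by copper sulfate through the metallothionein promoter; nearly all actives have a fitted effect of over 50% in size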
NPSR antagonist: antagonists of human neuropeptide S receptor cAMP signaling; Q6W5P4; CHO-NPSR cells, cAMP TR-FRET, antagonist mode; Potency, µM (series often up to 38.3 µM), most hits filed as inhibitors; 1% of 220,000 active; also: nearly all actives have a fitted effect of over 50% in size
B2AR arrestin: agonists driving beta-arrestin recruitment to human beta2-adrenergic receptor; P07550; beta-arrestin recruitment to beta2AR, cell-based reporter; Potency, µM (highest dose often 46.1 µM), most hits filed as activators; 0.02% of 330,000 active; also: nearly all actives have a fitted effect of over 65% in size
RORg inh: ROR gamma (mouse) transcription inhibition; P51450; Drosophila S2 Gal4-RORgamma UAS-luciferase reporter, 20 h; Potency, µM (titrated, usually from 53.6 µM), hits mostly inhibitors; 5.4% of 310,000 active; AID 2551; also: nearly all actives have a fitted effect of over 60% in size
Target sequence (P51450 whole entry, looked up, the tested form may be a part): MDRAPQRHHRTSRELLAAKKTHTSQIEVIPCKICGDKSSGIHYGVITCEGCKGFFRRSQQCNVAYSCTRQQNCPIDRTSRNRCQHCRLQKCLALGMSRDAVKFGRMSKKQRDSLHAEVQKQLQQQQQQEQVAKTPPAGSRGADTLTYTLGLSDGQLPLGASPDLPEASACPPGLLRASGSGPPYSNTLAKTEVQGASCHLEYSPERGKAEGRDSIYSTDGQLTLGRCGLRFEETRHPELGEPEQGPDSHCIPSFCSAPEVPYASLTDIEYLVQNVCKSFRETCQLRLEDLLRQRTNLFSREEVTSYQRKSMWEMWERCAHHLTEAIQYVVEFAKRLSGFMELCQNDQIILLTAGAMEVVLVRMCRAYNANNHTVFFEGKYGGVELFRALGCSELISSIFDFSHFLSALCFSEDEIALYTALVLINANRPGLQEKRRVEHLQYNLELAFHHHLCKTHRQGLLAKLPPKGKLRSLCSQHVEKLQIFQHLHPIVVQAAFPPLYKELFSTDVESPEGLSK
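Read-out: Photinus luciferase luminescence; inhibitors lower reporter signal. Insect Schneider cells with Gal4-ROR gamma fusion under metallothionein promoter, UAS reporter; 700 uM final copper sulfate induction, 20 hr, ambient temperature.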
A number is an active result; - = inactive; ? = inconclusive; . = not tested or not shown; ! = not active in a repeat; [ ] = another dose, or the depositor's remark. Compounds with a hit are over-represented: about 5.7% of the library has one in this group of screens. Calls follow the shape of the dose curve; as a rule, active = well fitted curve in the direction sought with a large enough effect; inconclusive = small, poorly fitted or top-dose-only effect, or another doubt; inactive = no such curve, though single readings can be large; an effect the other way counts as inactive or inconclusive.

SMILES	VP16 counter	NPSR antagonist	B2AR arrestin	RORg inh
COCCCn1c(C23CC4CC(CC(C4)C2)C3)n[nH]c1=S	6.3µM	.	-	5µM
Cc1ccc(S(=O)(=O)Nc2ccc(C(=O)N3CCCC3)cc2)c(C)c1NS(C)(=O)=O	-	.	-	-
CCOc1ccc(/C=N/NC(=O)CN2CCSCC2)cc1	-	-	-	-
Cc1ccc(N=Nc2ccc(O)c3ncccc23)cc1	.	-	-	0.056µM
CCCCc1ccccc1NC(=S)NC1CCCC1	4.5µM	.	-	3.2µM
COc1ccc(Cl)cc1NC(=S)Nc1cccc(C)c1	?	-	-	11.2µM
S=c1[nH]nc(-c2ccncc2)n1Cc1ccccc1	-	-	-	13µM
COc1ccc(CC(=O)NNC(=S)Nc2ccccc2)cc1Br	?	-	-	13µM
CC(Oc1ccc(Br)cc1)C(=O)N1CCc2ccccc21 (stereo not given)	-	-	-	-
CC(=O)Nc1cccc(OCC(O)Cn2c(C)nc3ccccc32)c1 (stereo not given)	-	-	-	?
O=C(N/N=C1\CC2CC=CC12)c1ccccc1Cl (stereo not given)	-	-	-	-
COc1ccc(C2=NN(C(=O)CSc3nc4ccccc4s3)C(c3ccc(OC)cc3)C2)cc1 (stereo not given)	7.08µM	-	-	?
Cc1ccc(/C=C/C(=O)c2nc3ccccc3[nH]2)cc1	?	?	-	6.3µM
Cc1ccc(NC(=S)N(Cc2ccccc2)C(C)C)cc1	?	-	-	10µM
Nc1nc2n(n1)C(c1cccs1)CC(c1ccccc1)N2 (stereo not given)	-	-	-	13µM
Cc1nc2ccccc2n1Cc1ccccc1Br	12.6µM	.	-	?
CCOc1ccc(/C=N/NC(=S)NC2CC3CC2C2C=CCC32)cc1 (stereo not given)	4.5µM	-	-	5µM
O=C(O)CCCN1C(=O)/C(=C\C(Cl)=C\c2ccccc2)SC1=S	1.58µM	.	-	1.26µM
CCOC(=O)c1cnn(-c2cc(C)c3ccccc3n2)c1N	?	-	-	0.112µM
COc1ccc(C(CNC(=O)CN2C(=O)NC3(CCCC3)C2=O)N(C)C)cc1 (stereo not given)	-	.	-	-
COc1ccc(C(NC(=O)CN2CCCCCC2)c2ccc(OC)cc2)cc1	-	.	-	-
S=C(NCCc1ccccc1)Nc1ccccn1	3.2µM	-	-	1.1µM
CCC(O)CNc1nc(-n2nc(C)cc2C)nc2sc3c(c12)CCCC3 (stereo not given)	?	-	-	2.51µM
COc1cc(C)c(CC/C(C)=C/C=C/C(C)=O)c(C)c1C	-	.	.	-
CCC(=O)Nc1cc2nn(-c3ccc(OC)cc3)nc2cc1C	?	-	-	?
SMILES	VP16 counter	NPSR antagonist	B2AR arrestin	RORg inh
Cc1cc(C(=O)N/N=C/c2ccc(O)c([N+](=O)[O-])c2)n[nH]1	-	-	-	-
C(=C\c1ccccc1)/CN1CCN(C(c2ccccc2)c2ccccc2)CC1	-	13µM!	.	-
CC1S/C(=N/N=C/c2cccs2)NC1=O (stereo not given)	7.1µM	-	-	2.2µM
O=C(CSc1nc2ccccc2c(=O)n1CC1CCCO1)NCCc1ccccc1 (stereo not given)	-	.	-	-
O=C(Cc1noc2ccccc12)NNC(=S)Nc1ccccc1	-	-	-	?
Cc1ccnc(NC(=O)c2ccc(Cl)c(NC(=O)c3ccccc3C)c2)c1	.	.	-	.
O=c1cnc2cnc(Oc3ccccc3)nc2n1Cc1ccc(F)cc1	-	.	.	-
NS(=O)(=O)c1ccc(NC(=S)NC(=O)C2CCCC2)cc1	-	.	-	-
Cc1ccc(NC(=O)c2nc[nH]c2C(=O)N2CCN(c3ccccc3)CC2)cc1	13µM	-	-	4.5µM
Cc1ccc([N+](=O)[O-])cc1NC(=O)C(Sc1ccccc1)c1ccccc1 (stereo not given)	?	-	-	-
CC(=O)Nc1ccc(S(=O)(=O)NNC(=S)NCc2ccco2)cc1	-	.	-	11.2µM
COc1ccc(-c2cc(-c3ccc(OC)cc3)[nH]n2)cc1	2µM	-	-	1.26µM
O=C(CCN1C(=O)/C(=C/c2cccs2)SC1=S)Nc1ccccc1O	-	.	-	-
C[C@H](NC(c1cccc2nc(O)c(O)nc12)P(=O)(O)O)c1ccc(Br)cc1 (stereo not given in full)	-	.	.	-
COc1cc(O)c(C(CC(=O)N2CCN(c3ccccc3)CC2)c2ccc(N(C)C)cc2)c(OC)c1 (stereo not given)	-	-	-	-
CN(CC(=O)NC(c1ccccc1)c1ccccc1)Cc1nc2ccccc2c(=O)[nH]1	13µM	-	-	?
COc1ccc(-n2c(=S)[nH]c3sc4c(c3c2=O)CCN(C)C4)cc1	-	-	-	-
COc1cc(NC(=O)c2ccc(C)cc2C)ccc1NC(=O)c1cc2ccccc2o1	?	.	-	1.6µM
O=C(NCc1ccccc1)C(=O)Nc1nc(-c2ccccc2)cs1	-	-	-	-
C=CCn1c(CCCOc2ccc(Cl)cc2Cl)n[nH]c1=S	5.62µM	-	-	3.55µM
COc1cccc2sc(Nc3nc(-c4cc5ccccc5oc4=O)cs3)nc12	?	-	-	?
CC1CCN(C(=O)N2c3ccccc3Sc3ccccc32)CC1	-	-	-	-
Cc1ccnc(N=O)c1	.	.	-	.
CC1(C(=O)O)CCC2(C)CCC3(C)C(=CC(=O)C4C5(C)CCC(O)C(C)(C)C5CCC43C)C2C1 (stereo not given)	-	.	.	-
Cc1ccc(S(=O)(=O)NCc2ccncc2)cc1	7.9µM	-	-	-
SMILES	VP16 counter	NPSR antagonist	B2AR arrestin	RORg inh
CCN=C(NCC)SC1CC(=O)N(c2ccc(F)cc2)C1=O (stereo not given)	-	-	-	-
Cc1ncc(C[n+]2csc(CCOP(=O)(O)OP(=O)(O)O)c2C)c(N)n1	-	.	.	-
CCCCOCCOCCSC#N	-	.	.	-
CCN(Cc1ccncc1)C(=O)CSc1ccc2ccccc2c1	-	-	-	-
CC(C)[C@H](NC(=O)[C@@H](Cc1c[nH]c2ccccc12)NC(=O)[C@H](Cc1ccc(O)cc1)NC(=O)[C@@H](N)CC(=O)O)C(=O)N[C@H](Cc1c[nH]c2ccccc12)C(=O)N[C@H](Cc1c[nH]c2ccccc12)C(=O)N[C@@H](CCCCN)C(N)=O	-	.	.	-
O=C(NCCc1cccs1)c1ccc(Cl)c(Cl)c1	-	-	-	-
Cc1cc(C)n(-c2nc(SCCN(C)C)c3c4c(sc3n2)CCCC4)n1	7.94µM	?	-	2.82µM
COc1cccc(OC)c1C(=O)NC1C(=O)N2C1SC(C)(C)C2C(=O)O (stereo not given)	-	.	.	-
Cc1ccc(/C=C2\SC(=S)N(CCCC(=O)NNC(=O)c3ccccc3O)C2=O)cc1	2.82µM	-	-	1.58µM
CC1(C(=O)NNC(=S)NCc2ccco2)CC1(Cl)Cl (stereo not given)	-	-	-	8.91µM
COc1ccc(C2NCCc3c2[nH]c2ccccc32)cc1COc1ccc(F)cc1 (stereo not given)	8.9µM	-	-	10µM
CCOc1ccc(N/C=C/C(=O)c2ccc(C)cc2)c([N+](=O)[O-])c1	?	-	-	2µM
COc1ccc(C2NCCc3c2[nH]c2ccccc32)cc1CN1CCc2cc(OC)c(OC)cc2C1C (stereo not given)	-	-	-	-
CN(C)c1ncnc2ccc(-c3ccccc3C(F)(F)F)cc12	-	.	.	-
Cn1c(CNC(=O)c2ccco2)nnc1SCC(=O)c1ccc(Br)cc1	-	.	-	-
CCOC(=O)CCc1c(C)c2ccc(OCc3cc([N+](=O)[O-])ccc3OC)c(C)c2oc1=O	-	-	-	-
COc1ccccc1NC(=S)NCc1ccc(S(N)(=O)=O)cc1	-	-	-	-
Cc1cccc(NC(=O)c2cc3ccccc3o2)c1	6.3µM	-	-	-
NC(=O)c1ccccc1N/C=C/C(=O)c1ccco1	-	-	-	-
